# Screening results from PubChem.
# USP30 block: blocks human USP30 ubiquitin-rhodamine cleavage. Q70CQ3. purified USP30, Ub-rhodamine cleavage fluorescence. inhibition, % at 25 µM. 5.3% of 47,000 active
# Target sequence (Q70CQ3 whole entry, looked up): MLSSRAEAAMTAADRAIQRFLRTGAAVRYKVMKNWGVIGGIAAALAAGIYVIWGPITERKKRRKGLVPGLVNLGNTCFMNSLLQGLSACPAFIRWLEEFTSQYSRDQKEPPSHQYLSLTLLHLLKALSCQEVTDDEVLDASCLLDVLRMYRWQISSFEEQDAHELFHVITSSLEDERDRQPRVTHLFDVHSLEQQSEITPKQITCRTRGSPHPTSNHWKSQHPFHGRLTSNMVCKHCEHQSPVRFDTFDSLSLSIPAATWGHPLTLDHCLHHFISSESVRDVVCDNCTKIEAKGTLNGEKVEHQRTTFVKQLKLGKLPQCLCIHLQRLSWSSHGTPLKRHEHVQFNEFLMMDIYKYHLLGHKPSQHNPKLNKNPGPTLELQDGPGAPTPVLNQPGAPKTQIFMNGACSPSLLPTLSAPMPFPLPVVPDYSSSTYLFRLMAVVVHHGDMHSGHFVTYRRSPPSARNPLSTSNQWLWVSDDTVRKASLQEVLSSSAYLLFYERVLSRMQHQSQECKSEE
# USP17 inh: blocks human USP17 ubiquitin-rhodamine cleavage; AID 1645855; A8MUK1; purified USP17, Ub-rhodamine cleavage fluorescence, 3 h; 6.5% of 47,000 active; inhibition, % at 50 µM
# USP28 inh: human USP28 deubiquitinase inhibition. Q96RU2. purified USP28, Ub-rhodamine cleavage fluorescence, 30 min. inhibition, % at 25 µM. 3% of 47,000 active. AID 1645857
# USP8 inh: inhibitors of human USP8 deubiquitinase; P40818; purified USP8, Ub-rhodamine cleavage fluorescence, 30 min; inhibition, % at 20 µM; 4.2% of 47,000 active; AID 1645853
# * hit, by the source's call; i = inactive; . = not tested or not shown. Rows were chosen to be rich in hits. Some 13% of all compounds tested hit in one or more screens of this group. Cut-off read from the data, not from the text of the source: active = inhibition above about 30%; inactive = the rest.
SMILES,USP30 block,USP17 inh,USP28 inh,USP8 inh
O=C(COc1cccc(-c2noc(-c3ccccc3F)n2)c1)N1CCCCC1,15,13,4,5
Fc1ccc(Cc2nnc(-c3cnc4onc(C5CCCC5)c4c3)o2)cc1,20,8,19,29
Cc1ccccc1NC(=O)C1c2ccccc2C(=O)N(C2CCCC2)C1c1cccs1 (stereo unspecified),8,11,21,13
O=C(Nc1ccccc1N1CCOCC1)c1ccc(OC(F)(F)F)cc1,-7,-5,-5,-29
CC(=O)N1CCc2cc(S(=O)(=O)NC(C(=O)Nc3nc4ccc(C)cc4s3)C(C)C)ccc21 (stereo unspecified),2,7,0,30*
Cc1cccc(Nc2ccccc2C(=O)OCC(=O)Nc2ccc(N3CCOCC3)cc2)c1C,19,13,8,13
Cc1ccc(Cl)cc1NS(=O)(=O)c1ccc2c(c1)NC(=O)CC(=O)N2,-2,0,-3,-3
Cn1c(C(=O)NCc2ccc(F)cc2)cc2sc(Cl)cc21,34*,13,28,14
COC(=O)c1cccc(NC(=O)c2ccc(OC)c(S(=O)(=O)N3CCCc4ccccc43)c2)c1,-72,-14,-3,-19
CCN1CCN(c2ccc(C(=O)O)cc2NS(=O)(=O)c2ccc(C(C)C)cc2)CC1,0,7,2,81*
CC1(C)C2CCC1(CS(=O)(=O)Nc1cccc(C#N)c1)C(=O)C2 (stereo unspecified),12,1,6,0
O=C(COC(=O)c1ccccc1F)c1ccc(-n2nncc2-c2ccc(F)cc2)cc1,-35,-3,-5,0
CCc1[nH]ncc1C(=O)N1CC[C@@H](O)[C@@H]2[C@@H](C1)N(C)C[C@H]2c1ccccc1,1,-8,-8,-24
O=C1CN(Cc2cccc(F)c2)S(=O)(=O)c2ccccc2N1Cc1ccccc1F,31*,6,6,3
CCc1ccc(-n2c(=O)[nH]c3c(c2=O)C(C)(C)Cc2ccccc2-3)cc1,-1,37*,3,18
Cc1ccccc1[C@H]1C[C@@H](O)[C@@H](O)[C@@H]1NC(=O)COc1ccccc1,39*,21,15,23
CC(C)Cn1c(=O)c2nscc2n(CC(=O)NC2CCCC2)c1=O,.,-13,.,-4
Cc1nc(C2CCNCC2)nc2c1CCC(=O)N2CCc1ccccc1,-8,-22,-12,1
N#Cc1c2c(c(-c3ccccc3)n3c1nc1ccccc13)CCC2,-38,43*,0,-7
O=C(C(c1ccccc1)c1ccccc1)N1CCC(c2nc3ccccc3[nH]2)CC1,-16,-8,-10,-4
CCCn1nnnc1CN1CCc2cc(OC)c(OC)cc2C1c1ccccc1 (stereo unspecified),33*,10,8,13
Cc1ccc(-c2cc(C(=O)N3CCc4ccccc4C3)nn2C2CCS(=O)(=O)C2)cc1 (stereo unspecified),31*,9,16,8
COc1ccc(C(=O)Nc2ccc(C)c(N3CCCC3=O)c2)cc1,-10,-24,-8,-6
COc1ccc(-c2cc(C(C)=O)c(C)n2CCC(=O)Nc2ccc(OC)cc2OC)cc1,81*,33*,0,-2
CCOC(=O)c1cc2c(ccn2C)n1Cc1ccc2ccccc2n1,-156,2,-1,57*
SMILES,USP30 block,USP17 inh,USP28 inh,USP8 inh
Cc1cccc(C(=O)N2CCc3cc(-c4nc(NC(=O)CN5CCCC5)sc4C)ccc32)c1,-15,45*,11,9
COc1c(O)c(C)c(C)c(O)c1OC (tested in a mixture with another compound),15,29,4,9
COc1cccc(-n2c(CNCc3cccnc3)nc3ccc([N+](=O)[O-])cc3c2=O)c1,68*,36*,36*,-66
Cc1cc(-c2cncnc2C2CCN(CC(=O)Nc3nnc(C)s3)CC2)on1,5,-7,-8,0
Cc1ccc(S(=O)(=O)c2cnc(-c3ccccc3)nc2N(C)Cc2ccccc2)cc1,10,0,-1,6
CCc1nnc2ccc(-c3noc(COc4ccccc4)n3)cn12,-1,0,10,1
O=C(c1ccccc1Cl)N1CCCC(c2nnc3ccccn23)C1 (stereo unspecified),-51,-28,-25,-24
CCN1CCC2(CC1)N=C(c1ccccc1)CC(c1cccc(OC)c1O)N2 (stereo unspecified),-53,4,-2,60*
COc1ccc(-c2nn(C)c3sc(C(=O)N4CCN(Cc5ccc6c(c5)OCO6)CC4)cc23)cc1OC,-10,-5,-10,0
O=C(Nc1ccc2cn[nH]c2c1)c1cc(-c2ccco2)on1,-215,-2,-38,41*
Cc1cccc(C(=O)NCc2nc3ccccc3n2Cc2ccccc2C)c1,-12,59*,3,6
CN(C(=O)Cn1c(=O)n(CCC(=O)N2CC=C(c3ccccc3)CC2)c(=O)c2ccccc21)C1CCCCC1,27,18,20,14
